Reference: PubChem BioAssay AID743325 (National Center for Advancing Translational Sciences (NCATS), 2014)
Calls of active or inactive are those of the source. Calls follow the shape of the full dose curve. Square brackets hold non-standard residues; d marks the D form. Peptide text beside a SMILES is read from it. Orn = NCCC[C@H](N)C(=O)O

test: qHTS profiling of Chloroquine Analogs as inhibitors of Plasmodium falciparum (3D7) proliferation; conditions: activity change, negative = inhibition: at 28.7 µM (top of the series) unless noted
From the text: Plasmodium falciparum is a virulent malarial parasite that kills 1-2 million people worldwide each year. Transmitted by mosquitoes, the sporozoite form of the parasite enters the blood stream to infect hepatocytes, where they become merozoites that infect red blood cells (erythrocytes). Within erythrocytes, merozoites begin a […] cycle of growth and division, after which the parasite is released to infect new red blood cells. Gametocytes, which form within erythrocytes as well, circulate in the bloodstream and are ingested by the mosquito, thereby completing the life cycle. To profile malarial isolates for differential chemical responses and to identify inhibitors of malarial growth, an assay that measures P. falciparum growth and replication within erythrocytes was employed. This assay uses a DNA binding fluorescent dye (SYBR Green) to detect parasite DNA following cell lysis. Because mature erythrocytes lack DNA, only Plasmodium-derived DNA is detected.
The SYBR Green viability assay was adapted from a method described previously (Plouffe et al., 2008). For screening 3 ul culture medium was dispensed into 1536 well black clear bottom plates (Aurora Biotechnologies) using a Multidrop Combi (Thermo Fisher Scientific Inc.), 23 nL compounds in DMSO were added by a pin tool (Kalypsys), and 5 ul of erythrocytes infected with P. falciparum (0.3% parasitemia, 2.5% hematocrit final concentration) were added. The plates were incubated at 37 C in a humidified incubator in 5% CO2 for 72 h, and 2 ul lysis buffer (20 mM Tris HCl, 10 mM EDTA, 0.16% saponin, 1.6% triton X, 10X SYBR Green I supplied as 10,000X […] by Invitrogen) was added to each well. The plates were mixed for 25 sec with gentle shaking and incubated overnight at room temperature in the dark. The following morning, fluorescence intensity at 485(14) nm excitation and 535(25) nm emission wavelengths was measured on an EnVision (Perkin Elmer) plate reader. Plate reads were normalized relative to the control inhibitor (0.29 uM artemisinin) and vehicle (DMSO) wells present on each plate and then corrected by an algorithm using vehicle-only control plates at the beginning and end of the compound plate stack.

| Structure (SMILES) | Potency | activity change, negative = inhibition |
| --- | --- | --- |
| Oc1cc(Cl)ccc1Oc1ccc(Cl)cc1Cl | 1880 nM (active) | – |
| Clc1ccc(COC(Cn2ccnc2)c2ccc(Cl)cc2Cl)c(Cl)c1 (stereo not given) | – | -97.6% [at 14.2 µM] |
| CNCCC(Oc1ccccc1OC)c1ccccc1 (stereo not given) | – | -93.6% |
| CC(C)(C)c1cc(O)c(CN)c(C(C)(C)C)c1 | 168 nM (active) | – |
| CCN(CC)CCCC(C)Nc1ccnc2cc(Cl)ccc12 (stereo not given) | – | -99% |
| O=CN(O)CCCP(=O)(O)O | 530 nM (active) | – |
| CCc1nc(N)nc(N)c1-c1ccc(Cl)cc1 | – | -98.9% |
| COc1cc(NC(C)CCCN)c2ncccc2c1 (stereo not given) | 902 nM (active) | – |
| CCOc1ccccc1O[C@H](c1ccccc1)[C@H]1CNCCO1 | inactive | – |
| CNC(=O)c1cc(Oc2ccc(NC(=O)Nc3ccc(Cl)c(C(F)(F)F)c3)cc2)ccn1 | – | -100% |
| C=CC(C)=C[C@@]1(C)SC(=O)C(C)=C1O | inactive | – |
| COc1cc(C=CC(=O)CC(=O)C=Cc2ccc(O)c(OC)c2)ccc1O | 8410 nM (active) | – |
| CC[C@@H](C)[C@H]1O[C@]2(CC[C@H]1C)C[C@@H]1C[C@@H](CC=C(C)[C@@H](O[C@H]3C[C@H](OC)[C@@H](O[C@H]4C[C@H](OC)[C@@H](O)[C@H](C)O4)[C@H](C)O3)[C@@H](C)C=CC=C3CO[C@@H]4[C@H](O)C(C)=C[C@@H](C(=O)O1)[C@]34O)O2 | – | -99.9% |
| C=C[C@@H]1CN2CCC1C[C@@H]2C(O)c1ccnc2ccc(OC)cc12 (stereo not given in full) | – | -97.6% |
| CN(C)CC/C=C1\c2ccccc2COc2ccccc21 | 2020 nM (active) | – |
| COC(=O)C1C2CC3c4[nH]c5cc(OC)ccc5c4CCN3CC2CC(OC(=O)c2cc(OC)c(OC)c(OC)c2)C1OC (stereo not given) | – | -101% [at 57.5 µM] |
| CN1CCN(CCCN2c3ccccc3Sc3ccc(S(=O)(=O)N(C)C)cc32)CC1 | 716 nM (active) | – |
| COc1cccc(CCc2ccccc2OCC(CN(C)C)OC(=O)CCC(=O)O)c1 (stereo not given) | 2980 nM (active) | – |
| C=C[C@@H]1CN2CC[C@@H]1C[C@H]2[C@H](O)c1ccnc2ccc(OC)cc12 | – | -98.6% |
| C[C@@H]1Cc2c([nH]c3cc(Cl)c(F)cc23)[C@]2(N1)C(=O)Nc1ccc(Cl)cc12 | – | -101% |

| Structure (SMILES) | Potency | activity change, negative = inhibition |
| --- | --- | --- |
| C[C@@H]1CC[C@H]2[C@@H](C)C(=O)O[C@@H]3OC4(C)CC[C@@H]1C32OO4 (stereo not given in full) | – | -99.4% [at 57.5 µM] |
| Cc1cccc(C)c1NC(=O)C(C)N (stereo not given) | inactive | – |
| CC(C)N=C(N)N=C(N)Nc1ccc(Cl)cc1 | 26.6 nM (active) | – |
| C#C[C@]1(O)CC[C@@H]2[C@H]3CCC4=CC(=O)CC[C@H]4[C@H]3C(=C)C[C@@]21CC | inactive | – |
| COCC(=O)O[C@]1(CCN(C)CCCc2nc3ccccc3[nH]2)CCc2cc(F)ccc2[C@@H]1C(C)C | – | -102% |
| O=C(C[C@@H]1NCCC[C@@H]1O)Cn1cnc2ccccc2c1=O | 2.7 nM (active) | – |
| CO[C@H]1O[C@@H]2O[C@@]3(C)CC[C@@H]4[C@@H](C)CC[C@@H]([C@H]1C)[C@@]24OO3 | inactive | – |
| O=C1C(=O)c2ccccc2C(O)=C1C1CCC(c2ccc(Cl)cc2)CC1 (stereo not given) | 0.7 nM (active) | – |
| CN(C)c1ccc2nc3ccc(=[N+](C)C)cc-3sc2c1 | 4.3 nM (active) | – |
| CN1C[C@H](C(=O)N[C@]2(C)O[C@@]3(O)[C@@H]4CCCN4C(=O)[C@H](Cc4ccccc4)N3C2=O)C[C@@H]2c3cccc4[nH]cc(c34)C[C@H]21 | 530 nM (active) | – |
| COc1cc2c(Nc3ccc(NC(=O)c4ccccc4)cc3)ncnc2cc1OCCCN1CCOCC1 | – | -100% |
| C[N+]1(C)CCC(=C(c2ccccc2)c2ccccc2)CC1 | – | -94.2% [at 14.2 µM] |
| CN(C)CCOC(c1ccccc1)c1ccccc1 | inactive | – |
| CC(C)C[C@@H]1NC(=O)[C@H](CCCN)NC(=O)[C@H](C(C)C)NC(=O)[C@@H]2CCCN2C(=O)[C@@H](Cc2ccccc2)NC(=O)[C@H](CC(C)C)NC(=O)[C@H](CCCN)NC(=O)[C@H](C(C)C)NC(=O)[C@@H]2CCCN2C(=O)[C@@H](Cc2ccccc2)NC1=O (cyclo(V[Orn]L[dF]PV[Orn]L[dF]P)) | – | -102% |
| C=Cc1c(C)c2cc3nc(cc4[nH]c(cc5nc(cc1[nH]2)C(C)=C5CCC(=O)OC)c(CCC(=O)O)c4C)[C@@]1(C)C3=CC=C(C(=O)OC)[C@H]1C(=O)OC | inactive | – |
| O[C@H](c1cc(C(F)(F)F)nc2c(C(F)(F)F)cccc12)[C@H]1CCCCN1 | inactive | – |
| C[C@@H]1[C@@H](CC(C[C@H]2O[C@@H]3O[C@]4(C)CC[C@@H]5[C@H](C)CC[C@@H]([C@H]2C)[C@@]35OO4)C[S+](=O)([O-])c2ccc(COC(=O)N(C)C)cc2)O[C@@H]2O[C@]3(C)CC[C@H]4[C@H](C)CC[C@@H]1[C@@]24OO3 (stereo not given in full) | inactive | – |
| C[C@H]1Cc2c([nH]c3cc(Cl)c(F)cc23)[C@@]2(N1)C(=O)Nc1ccc(Cl)cc12 | – | -101% |
| COc1ccc2nc3cc(Cl)ccc3c(Nc3cc(CN4CCCC4)c(O)c(CN4CCCC4)c3)c2n1 | – | -101% |
| C[C@@H]1CCC2[C@@H](C)[C@@H](O)O[C@@H]3O[C@@]4(C)CC[C@@H]1[C@@]23OO4 (stereo not given in full) | – | -101% |
